# Reference: PubChem BioAssay (NCATS)
# Inconclusive results are not listed. Activity calls are given as the source filed them. Calls come from the whole dose curve.
# Experiment: Cell Viability - MRC5 (AID 434);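 note: potency reflects cytotoxicity seen as loss of intracellular ATP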
# Conditions: MRC5 lung fibroblast viability, qHTS
# From the text: NIH Chemical Genomics Center [NCGC]
# NIH Molecular Libraries Screening Centers Network [MLSCN]
# National Institutes of Environmental Health Sciences [NIEHS]
# National Toxicology Program [NTP]
# We have developed a 1536-well cell-based assay for quantitative high throughput screening (qHTS) against a number of cell lines to determine in vitro cytotoxicity of small molecules. This particular assay uses the MRC5 cell line which is derived from normal human lung fibroblasts.
# NCGC Assay Protocol Summary:
# The CellTiter-Glo luminescent cell viability assay (Promega) is a homogeneous method to measure the number of viable cells in culture. The end point readout of this assay is based on quantitation of intracellular ATP, an indicator of metabolic activity, using the luciferase reaction. Luciferase catalyzes the oxidation of beetle Luciferin to oxyluciferin and light in the presence of ATP. The luminescent signal is proportional to amount of ATP present.
# Using the CellTiter-Glo luminescent cell viability assay, the amount of cellular ATP was measured in the MRC5 cell line with complete culture medium following compound treatment for 40 hours. The assay was performed in opaque white Kalypsys 1536-well plates. In the screen, tamoxifen and doxorubicin were used as positive controls. Library compounds were measured for their ability to cause acute toxicity in the cell line, as reflected by a decrease in intracellular ATP levels, in a concentration-dependent manner. Data were normalized to the controls for basal activity (DMSO only) and 100% inhibition (100 uM tamoxifen). AC50 values were determined from concentration-response data modeled with the standard Hill equation.
# qHTS protocol for CellTiter Glo MRC5 cellular assay
# [Step] [Parameter] [Value] [Description]
# 1. Reagent; 5 uL; 1500 MRC5 cells/well
# 2. Time; 5 hr; 37 °C incubation
# 4. Controls; 23 nL; Tamoxifen 0.34 uM to 100 uM & Doxorubicin 0.02 nM to 100 uM
# 5. Time; 40 hr; 37 °C incubation
# 6. Reagent; 5 uL; CellTiter Glo reagent
# 7. Time; 20 min; Room Temperature
# 8. Detection; Luminescence; Viewlux plate reader
# Keywords: cell viability, cytotoxicity, MRC5 cell line, luminescence, NTPHTS, NTPHTS_NCGC, NIEHS, EPA, DSSTox, MLSMR, MLSCN, NIH Roadmap, qHTS, NCGC
# Potency is the fitted concentration of half-maximal effect.
row,SMILES,Potency
1,CC(=O)OCC(COC(C)=O)OC(C)=O,> 92 µM (inactive)
2,CCCC(O)C(CC)CO (configuration not stated),> 92 µM (inactive)
3,CC(=O)NS(=O)(=O)c1ccc(N)cc1,> 92 µM (inactive)
4,O=C(c1ccccc1)C(O)c1ccccc1 (configuration not stated),> 92 µM (inactive)
5,O=C(O)CCCCC1CCSS1 (configuration not stated),> 92 µM (inactive)
6,O=C1c2cccc(O)c2C(=O)c2c(O)cccc21,> 92 µM (inactive)
7,FC(F)(F)C(Cl)Br (configuration not stated),> 92 µM (inactive)
8,Cc1cc(=O)[nH]c(=S)[nH]1,> 92 µM (inactive)
9,CC(=O)Nc1ccc(C(=O)O)cc1,> 92 µM (inactive)
10,CCCCCCCC(=O)OCC(COC(=O)CCCCCCC)OC(=O)CCCCCCC,> 92 µM (inactive)
11,CC1CC(OC(=O)c2ccccc2O)CC(C)(C)C1 (configuration not stated),> 92 µM (inactive)
12,CCN(CC)C(=O)c1cccc(C)c1,> 92 µM (inactive)
13,CCCCOC(=O)c1ccc(N)cc1,> 92 µM (inactive)
14,CCCCCC(N)=O,> 92 µM (inactive)
15,C=CCNC(N)=S,> 92 µM (inactive)
16,CC(=O)Nc1cccc(O)c1,> 92 µM (inactive)
17,O=C1C(c2[nH]c3ccccc3c2O)=Nc2ccccc21,> 92 µM (inactive)
18,COc1ccc(O)cc1,> 92 µM (inactive)
19,Cc1c(N(C)C)c(=O)n(-c2ccccc2)n1C,> 92 µM (inactive)
20,Nc1ccc(S(=O)(=O)c2ccc(N)cc2)cc1,> 92 µM (inactive)
21,CC(=O)Nc1ccccc1,> 92 µM (inactive)
22,Cc1cc(C)nc(NS(=O)(=O)c2ccc(N)cc2)n1,> 92 µM (inactive)
